Inhibition data for 11 compounds are collected here from ChEMBL document CHEMBL1157539, “Thousands of chemical starting points for antimalarial lead identification” (Nature, 2010).

Assay type in all cases: functional
The subject of test [1] is Plasmodium falciparum. The test can be described thus: GSK_TCMDC: Inhibition of Plasmodium falciparum 3D7 in whole red blood cells, using parasite LDH activity as an index of growth. Test compounds present at 2uM.
The subject of test [2] is Plasmodium falciparum. Nature of the test: GSK_TCMDC: Inhibition of Plasmodium falciparum Dd2 in whole red blood cells, using parasite LDH activity as an index of growth. Test compounds present at 2uM.
Test [3] relates to HepG2. The test can be described thus: GSK_TCMDC: Percent inhibition of human HepG2 cell line. Test compounds present at 10uM.

Structures are written as SMILES.

Take `CCC1(C)CC(CCNCc2ccccc2O)(c2ccc(C)cc2)CCO1` (stereo not drawn): the values for the Inhibition in test [1], in test [2] and in test [3] were 97%, 66% and 9%, respectively.

As for `CS(=O)(=O)Nc1ccc2[nH]cc(C3CCN(CC4CCC(NC(=O)/C=C/c5ccc(Cl)c(Cl)c5)CC4)CC3)c2c1` (stereo not drawn), the Inhibition (commonly the share of the control response that was lost under treatment) in test [1] is recorded as 100%; in test [2], 86%; in test [3], 22%.

Consider `Cc1csc(-c2ccc3[nH]cc(C4=CCN(C)CC4)c3c2)n1`, for which the results for the Inhibition in test [1], in test [2] and in test [3] were 93%, 78% and 10%, respectively.

As to `COc1cccc(CN2CCC(CCOC(c3ccccc3)c3ccccc3)CC2)c1O`, the Inhibition in test [1] was 97%; in test [2], 99%; in test [3], 33%.

Consider `COc1cc(C=CC(=O)N2CCC(CN3CCC(c4c[nH]c5ccccc45)CC3)CC2)cc(OC)c1`, for which the Inhibition in test [1] was 95%; in test [2], 8%; in test [3] it was 19%.

On to `CC[C@H]1CN2CC[C@H]1C[C@H]2[C@H](O)c1cc(N2CCCC2)nc2ccc(OC)cc12`, for which the values for the Inhibition in test [1], in test [2] and in test [3] were 98%, 100% and 0%, respectively.

For the compound `Cc1ccc(CC(C)NCC(O)c2cccc(Br)c2)cc1` (stereo not drawn), the Inhibition came to 99% in test [1], 97% in test [2] and 7% in test [3].

Regarding `Br.CNCCc1c(O)ccc2ccccc12`, the Inhibition is on record as 94% in test [1], 0% in test [2] and 6% in test [3].

On to `Oc1cc2c(cc1CN1CCN(Cc3ccccc3)CC1)CCC2`, for which the Inhibition in test [1] turned out to be 98%; in test [2], 92%; in test [3] it was 1%.

As to `COc1ccc(CN2CCN(CCOC(c3ccccc3)c3ccc(Cl)cc3)CC2)c(O)c1` (stereo not drawn), the Inhibition amounted to 99% in test [1], 98% in test [2] and 12% in test [3].

As for `CS(=O)(=O)Nc1ccc2[nH]cc(C3CC4CCC(C3)N4CC3CCC(NC(=O)/C=C/c4ccc(Cl)c(Cl)c4)CC3)c2c1` (stereo not drawn), the values for the Inhibition in test [1], in test [2] and in test [3] were 100%, 50% and 3%, respectively.
